Shown are actives, neighbours in structure and some others; about 3.5% of the full set was active somewhere.
DNMT1 inh – DNMT1 (human) enzyme inhibition; inhibition (reported as % activation of signal), % at 10 µM; DNMT1 molecular beacon, Hinp1I cleavage, fluorescence; AID 588458; 360,000 tested, 0.83% active; in the data active = inhibition above about 50%
PG9 binder – small molecules binding HIV-1 gp120 antibody PG9; inhibition, % at 6.7 µM; TR-FRET gp120-PG9 antibody binding; 360,000 tested, 0.43% active; AID 624416; in the data active = inhibition above about 8.5%
UHRF1 MBD2 ctr – human UHRF1 methylated DNA binding inhibitors | UHRF1 binding to methylated oligo, TR-FRET | 370,000 tested, 0.75% active | AID 687016 | inhibition, % at 4.4 µM | Q96T88; in the data active = inhibition above about 21%;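 note: UHRF1 SRA domain binding a hemimethylated CpG hairpin DNA probe; 0% = median of test compound wells and 100% = reference inhibitor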
Target sequence (Q96T88 whole entry, looked up, the tested form may be a part): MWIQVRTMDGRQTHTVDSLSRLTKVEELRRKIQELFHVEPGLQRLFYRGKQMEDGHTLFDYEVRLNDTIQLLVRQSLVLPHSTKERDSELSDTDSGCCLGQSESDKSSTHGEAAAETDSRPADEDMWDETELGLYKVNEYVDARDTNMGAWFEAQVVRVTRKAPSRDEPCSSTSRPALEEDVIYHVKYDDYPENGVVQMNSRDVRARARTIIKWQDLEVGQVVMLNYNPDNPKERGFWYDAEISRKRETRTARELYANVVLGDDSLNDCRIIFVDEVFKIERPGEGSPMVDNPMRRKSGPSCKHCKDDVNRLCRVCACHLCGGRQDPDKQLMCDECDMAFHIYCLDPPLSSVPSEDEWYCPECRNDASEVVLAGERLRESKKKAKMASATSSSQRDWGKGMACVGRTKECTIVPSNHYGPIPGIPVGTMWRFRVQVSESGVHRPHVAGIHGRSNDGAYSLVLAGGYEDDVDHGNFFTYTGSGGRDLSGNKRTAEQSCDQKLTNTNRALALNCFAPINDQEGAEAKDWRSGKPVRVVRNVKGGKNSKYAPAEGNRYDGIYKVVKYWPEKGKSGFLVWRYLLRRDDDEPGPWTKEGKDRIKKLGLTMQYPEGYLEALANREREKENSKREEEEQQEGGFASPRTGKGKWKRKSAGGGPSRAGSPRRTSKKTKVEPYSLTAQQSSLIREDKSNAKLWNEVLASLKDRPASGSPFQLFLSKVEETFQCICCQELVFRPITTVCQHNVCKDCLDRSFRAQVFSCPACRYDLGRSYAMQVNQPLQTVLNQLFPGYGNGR
LEDGF integ inh – blocks HIV-1 LEDGF/p75-dependent DNA integration | TR-FRET IN-LEDGF/p75 DNA integration, Eu/Cy5 | inhibition, % at 3.7 µM | 370,000 tested, 0.64% active;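 active = inhibition above the screen-wide mean plus 3 SD, cut at about 13% in these data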;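 note: signal is the Cy5 over europium emission ratio at 671 and 618 nm; 0% = plate median of compound wells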
MBD2 DNA inh – inhibitors of human MBD2 binding to methylated oligonucleotide; TR-FRET; inhibition, % at 4.4 µM; 370,000 tested, 0.31% active; AID 686964; in the data active = inhibition above about 13%
rCAG binder – binds r(CAG) RNA repeats | 370,000 tested, 1.3% active | AID 651821 | r(CAG) RNA repeat, TO-PRO-1 dye displacement fluorescence | inhibition, % at 3 µM;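 active = inhibition above the plate cutoff, the mean of all test compounds on that plate plus 3 SD, cut at about 35% in these data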;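 note: 0% = DMSO alone and 100% = 100 µM mitoxantrone as full dye displacement; higher means more dye released from RNA so lower well fluorescence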
DNMT1 interf DR – beacon fluorescence artifact, dose response counter-screen; shares compounds with DNMT1 inh; molecular beacon fluorescence, spectral interference counter-screen; IC50, µM; 200 tested, under 10 active; AID 602382; call rule not given here
DNMT1 confirm – DNMT1 inhibition confirmation, single concentration; AID 602385; inhibition, % at 10 µM; shares compounds with DNMT1 inh; DNMT1 molecular beacon HinP1I cleavage, fluorescence; 2,300 tested, 8% active;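 active = average inhibition of at least 30% in the single-concentration confirmation test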
Beacon interf – beacon fluorescence artifact counter-screen | activation (fluorescence interference), % at 10 µM | 2,300 tested, 1% active | DNMT1 molecular beacon spectral interference counterscreen, fluorescence 485/520 | AID 602387 | shares compounds with DNMT1 inh;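 active = activation of at least 30% at 10 µM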;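 note: DNMT1 catalytic domain with a HinP1I cleavage step and a FAM/dabcyl DNA beacon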
Starred values were filed as active, the others as inactive; . = no result shown.

SMILES	DNMT1 inh	PG9 binder	UHRF1 MBD2 ctr	LEDGF integ inh	MBD2 DNA inh	rCAG binder	DNMT1 confirm	Beacon interf	others
CCC(=O)N1CCc2cc(S(=O)(=O)N3CCN(c4cc(Cl)ccc4C)CC3)ccc21	-0.2	0.9	6.3	0.3	-3.0	4.5	.	.
COc1ccc2cc(/C=N/NC(=O)CSCc3ccc([N+](=O)[O-])cc3)c(Cl)nc2c1	64.5*	-1.3	-0.3	-1.0	-5.0	0.0	6.0	1.0
COc1ccc2nc(C)cc(SCC(=O)N/N=C/c3cccc4ccccc34)c2c1	53.2*	0.4	-1.2	-1.5	-6.7	8.1	3.0	-2.9
CC(C)OCCCNC(=S)NNC(=O)C(c1ccccc1)c1ccccc1	9.3	1.3	22.0*	-3.2	2.5	-3.3	.	.
Cc1ccc(NC(=O)c2ccc3c(c2)C(=O)N(c2ccccc2C)C3=O)nc1	79.6*	0.3	3.0	-0.5	7.1	-1.2	2.4	3.4
Cc1cc(C)cc(C(O)c2ncc(-c3ccc(F)cc3)[nH]2)c1 (stereo not given)	7.2	.	.	.	.	.	.	.
CCC1=NN2C(=N)/C(=C\c3cccn3-c3c(C)cccc3C)C(=O)N=C2S1	6.8	-1.9	-2.5	-2.8	-0.1	24.6	.	.
COc1ccc(NC(=O)COc2ccc3c(C)cc(=O)oc3c2)cc1S(=O)(=O)N1CCCCC1	62.9*	0.2	-2.5	3.7	-4.9	3.9	-1.2	-8.9
O=C1c2ccccc2NC(c2ccccc2)N1CCCN1CCOCC1 (stereo not given)	0.8	-1.4	1.0	3.0	-2.2	-4.5	.	.
COc1ccccc1NC(=O)c1cccc(S(=O)(=O)N2CCOCC2)c1	-3.1	-2.6	2.2	-1.5	-3.7	-4.0	.	.
N#CC1=C(N)OC2=C(C(=O)CCC2)C1c1ccncc1 (stereo not given)	75.0*	1.0	-0.7	-2.9	-0.8	1.6	5.2	0.4
CN(C)CCc1cc2c(c3c1ccc1ccccc13)OCO2	59.8*	-0.5	-17.2	-5.5	2.4	9.7	36.9*	5.8	DNMT1 interf DR=>99
COc1ccc(-c2csc(NC(=O)CSc3nc(C)nc4sc(C(=O)O)c(C)c34)n2)cc1	80.9*	-0.4	-2.5	2.2	1.1	42.5*	62.4*	4.8	DNMT1 interf DR=>99
COC(=O)c1ccccc1S(=O)(=O)NNC(=O)c1nn(C)c(=O)c2ccccc12	53.4*	0.5	0.0	-2.8	3.1	1.0	4.6	5.7
COc1ccc(S(=O)(=O)N2CCOCC2)cc1NC(=O)c1cccc(-n2cccc2)c1	72.7*	-0.6	6.5	7.9	-1.8	23.4	0.2	-5.2
Cc1cc(C(F)(F)F)c(C#N)c(SCC(=O)Nc2nc3ccccc3s2)n1	82.6*	-0.9	-0.8	0.5	-3.2	0.4	22.7	10.6
CCOc1ccc(C=Nn2c(-c3ccc(F)cc3)n[nH]c2=S)cc1	.	.	-2.4	2.4	-5.8	25.3	.	.
CC(=O)Oc1cccc(/C=c2\sc3nc(-c4ccco4)nn3c2=O)c1	61.2*	0.2	3.3	1.4	-7.4	7.5	2.3	1.8
N#Cc1c(N)nc2c(c1N)CC(CCl)O2 (stereo not given)	93.2*	-2.8	-2.5	-2.0	0.8	4.8	4.4	5.2
Nc1ncnc2c1ncn2[C@@H]1O[C@H](C(=O)N[C@@H](CCc2ccccc2)C(=O)N2CCN(CC(=O)N3CCCC3)CC2)[C@@H](O)[C@H]1O	.	-1.7	-0.2	-1.1	3.4	-0.1	.	.
COc1ccc(OCc2cn(CC(=O)c3ccc(O)cc3)nn2)cc1	57.0*	-1.9	21.8*	6.4	12.3	6.0	3.5	-2.3
CCn1c(CC(=O)Nc2ccccc2)n[nH]c1=S	82.1*	2.3	-1.8	-3.9	0.9	1.2	6.1	7.2
CC(Sc1ncccn1)C(=O)N1CCc2ccccc21 (stereo not given)	-0.7	-0.2	-1.5	-1.5	0.7	0.6	.	.
Cc1cc(C)cc(NC(=O)Cc2ccc(S(=O)(=O)N3CCCC3)s2)c1	-4.1	-3.0	-0.1	-1.1	1.1	8.4	.	.
COc1ccc2nc(C)cc(NCc3cccc(C(F)(F)F)c3)c2c1	3.5	-0.2	1.0	-1.7	-2.8	11.5	.	.
O=C(O)Cc1c[nH]c2ccccc12	-0.9	-0.4	-0.8	1.1	3.5	-0.6	.	.
